Read-out in assay [1]: TIMP metallopeptidase inhibitor 2 (TIMP2), TIMP2 (gene 7077)
The assay can be described thus: BSK_KF3CT_TIMP2: BioMAP Diversity Plus: KF3CT Assay for TIMP metallopeptidase inhibitor 2 (TIMP2) Biomarker Activity (AID 2283071). Conditions: primary human keratinocytes with fibroblasts; actives raise or lower the signal. A digest of the protocol:
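Co-culture of human primary keratinocytes and foreskin fibroblasts, measured 24 h after chemical dosing. TIMP-2 quantified by ELISA and fitted in both directions relative to DMSO. Cytotoxicity checked in parallel cultures by SRB total-protein staining.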

Read-out in assay [2]: Transforming growth factor beta 1 (TGFb1), TGFB1 (gene 7040)
The assay can be described thus: BSK_KF3CT_TGFb1: BioMAP Diversity Plus: KF3CT Assay for Transforming growth factor beta 1 (TGFb1) Biomarker Activity (AID 2283072). As to conditions: primary human keratinocytes with fibroblasts; actives raise or lower the signal. A digest of the protocol:
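Human keratinocyte/foreskin fibroblast co-culture; TGF-b1 measured by ELISA 24 h after dosing, fitted bidirectionally versus DMSO. Cytotoxicity checked in parallel cultures by total protein (SRB staining, 560 nm).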

Read-out in assay [3]: C-C motif chemokine 2 (Homo sapiens) (UniProt P13500)
The assay can be described thus: BSK_KF3CT_MCP1: BioMAP Diversity Plus: KF3CT Assay for Monocyte Chemoattractant Protein 1 (MCP1/CCL2) Biomarker Activity (AID 2283073). As to conditions: primary human keratinocytes with fibroblasts; actives raise or lower the signal. A digest of the protocol:
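ELISA read-out of MCP-1, 24 h post-dose, in primary human skin keratinocytes co-cultured with fibroblasts. Parallel SRB staining monitors cytotoxicity; changes fitted both directions relative to DMSO.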

Read-out in assay [4]: Matrix Metallopeptidase 9 (MMP9), MMP9 (gene 4318)
The assay can be described thus: BSK_KF3CT_MMP9: BioMAP Diversity Plus: KF3CT Assay for Matrix Metallopeptidase 9 (MMP9) Biomarker Activity (AID 2283074).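 For AC50: MMP9 protein level quantified by ELISA in the co-culture.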 As to conditions: primary human keratinocytes with fibroblasts; actives raise or lower the signal. The gist of the method:
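Human keratinocyte and foreskin fibroblast co-culture exposed to chemicals for 24 h; MMP9 biomarker measured by ELISA, bidirectional fitting relative to DMSO; cytotoxicity tracked by SRB total protein staining in parallel cultures.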

Read-out in assay [5]: urokinase plasminogen activator (uPA), PLAU (gene 5328)
The assay can be described thus: BSK_KF3CT_uPA: BioMAP Diversity Plus: KF3CT Assay for urokinase plasminogen activator (uPA) Biomarker Activity (AID 2283075). Conditions: primary human keratinocytes with fibroblasts; actives raise or lower the signal. A digest of the protocol:
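Primary human keratinocyte/foreskin fibroblast co-culture exposed to chemical; uPA measured by ELISA at 24 h. Bidirectional fit versus DMSO, with parallel SRB total-protein staining for cytotoxicity.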

Read-out in another assay: CD40, CD40 (gene 958)
The assay can be described thus: BSK_LPS_CD40: BioMAP Diversity Plus: LPS Assay for CD40 Biomarker Activity (AID 2283076). As to conditions: primary human HUVEC with PBMC; actives raise or lower the signal. A digest of the protocol:
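In the LPS system of human endothelial cells with peripheral blood mononuclear cells, CD40 levels were read by ELISA 24 h post-treatment. Signal changes in either direction were fitted against the DMSO baseline, with parallel SRB protein staining.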

Read-out in assay [6]: E-selectin (Homo sapiens) (UniProt P16581)
The assay can be described thus: BSK_LPS_Eselectin: BioMAP Diversity Plus: LPS Assay for Eselectin Biomarker Activity (AID 2283077). As to conditions: primary human HUVEC with PBMC; actives raise or lower the signal. The gist of the method:
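E-selectin ELISA on LPS-stimulated endothelial cell/PBMC co-cultures, read 24 h post-treatment; gains and losses fitted against DMSO. Parallel SRB staining (0.1% SRB after 10% TCA fixation, 560 nm) flags overt cytotoxicity.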

Read-out in assay [7]: Interleukin-8 (IL8), CXCL8 (gene 3576)
The assay can be described thus: BSK_LPS_IL8: BioMAP Diversity Plus: LPS Assay for Interleukin-8 (IL8) Biomarker Activity (AID 2283078). Conditions: primary human HUVEC with PBMC; actives raise or lower the signal. A digest of the protocol: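 ELISA read-out of IL-8 after 24 h chemical treatment of LPS-activated endothelial/PBMC human primary co-cultures. Changes either up or down relative to DMSO; overt cytotoxicity checked by sulforhodamine B staining in parallel wells.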

Assay [8] can be described thus: BSK_LPS_SRB: Viability Assessment in the BioMAP Diversity Plus: LPS Assay (AID 2283079).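 Note: total protein by sulforhodamine B absorbance as a cytotoxicity measure; measured one day after compound addition; fitted in both directions against DMSO so loss or gain of signal counts.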 As to conditions: primary human HUVEC with PBMC. The gist of the method:
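SRB viability endpoint: cells fixed with 10% TCA, stained with 0.1% SRB, read at 560 nm, 24 h post-dose. HUVEC/PBMC co-culture; signal change in either direction scored relative to DMSO.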

Read-out in assay [9]: Interleukin-1 alpha (IL1a), IL1A (gene 3552)
The assay can be described thus: BSK_LPS_IL1a: BioMAP Diversity Plus: LPS Assay for Interleukin-1 alpha (IL1a) Biomarker Activity (AID 2283080). As to conditions: primary human HUVEC with PBMC; actives raise or lower the signal. The gist of the method: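 Readout is IL-1a level by ELISA, 24 h post-dose, fitted as gain or loss relative to DMSO. System: LPS-activated human primary co-culture of vascular endothelium and peripheral blood mononuclear cells, with parallel SRB total-protein cytotoxicity.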

A word on the AC50: it is the concentration at which the activity in the assay is half-maximal.

Active and inactive are the calls of the source. Rule for the calls: active = hit-call score of the fitted dose curve at least 0.9, where 1 is the maximum; inactive = score below 0.9.

E-selectin (Homo sapiens), sequence (P16581 whole entry, looked up): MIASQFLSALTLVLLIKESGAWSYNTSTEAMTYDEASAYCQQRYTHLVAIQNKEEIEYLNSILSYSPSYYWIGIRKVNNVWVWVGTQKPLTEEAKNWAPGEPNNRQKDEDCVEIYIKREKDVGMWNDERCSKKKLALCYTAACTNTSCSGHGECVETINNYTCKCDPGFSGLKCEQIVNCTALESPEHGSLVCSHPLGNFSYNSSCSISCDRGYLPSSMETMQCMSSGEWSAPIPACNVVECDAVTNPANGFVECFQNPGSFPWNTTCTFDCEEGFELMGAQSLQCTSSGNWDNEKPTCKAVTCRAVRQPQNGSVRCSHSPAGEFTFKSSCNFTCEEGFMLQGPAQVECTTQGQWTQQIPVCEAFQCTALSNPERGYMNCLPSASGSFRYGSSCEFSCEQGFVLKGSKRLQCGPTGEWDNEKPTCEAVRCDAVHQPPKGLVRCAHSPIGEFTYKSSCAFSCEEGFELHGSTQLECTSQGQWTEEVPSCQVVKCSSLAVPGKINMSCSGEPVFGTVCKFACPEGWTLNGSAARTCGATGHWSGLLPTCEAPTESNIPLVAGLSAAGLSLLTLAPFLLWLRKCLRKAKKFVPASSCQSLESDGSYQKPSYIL

As to `CC1=C(/C=C/C(C)=C/C=C/C(C)=C/CO)C(C)(C)CCC1`, the outcome in [1] was “inactive”; in [2] it was “inactive”; in assay [3], “inactive”; in assay [5], “inactive”; with CD40, CD40 (gene 958), “inactive”; in [7], “inactive”. Besides, the outcome in assay [8] and in assay [9] was inactive. Besides, the AC50 in [4] was 32.3 µM (active); in [6], 4.25 µM (active).

As for `CCCc1cc(=O)[nH]c(=S)[nH]1`, the outcome is “inactive” in assay [1]; “inactive” in [2]; “inactive” in assay [3]; “inactive” in [5]; “inactive” in the assay with CD40, CD40 (gene 958); “inactive” in assay [6]. The result in assay [7], in assay [8] and in [9] was inactive.

As to `CC=Cc1ccc(O)c(OC)c1`, the outcome in assay [1] was “inactive”; in assay [2], “inactive”; in [3] it was “inactive”; in assay [4], “inactive”; in assay [5], “inactive”; in the assay with CD40, CD40 (gene 958), “inactive”. Besides, the outcome in assay [6], in assay [7], in assay [8] and in assay [9] was inactive.

For `Nc1ccc2c(c1)C(=O)c1ccccc1C2=O`, the outcome is “inactive” in assay [1]; “inactive” in [2]; “inactive” in [3]; “inactive” in assay [5]; “inactive” with CD40, CD40 (gene 958); “inactive” in [6]. The result in [7], in assay [8] and in assay [9] was inactive.

With `CCCCCCOCCO`, the outcome in assay [1] is “inactive”; in [2], “inactive”; in [3], “inactive”; in assay [4] it was “inactive”; in [5], “inactive”; with CD40, CD40 (gene 958) it was “inactive”. In addition, the outcome in [6], in assay [7], in [8] and in [9] was inactive.

With `NC(=O)Cn1c(=O)cc(CCN2CCN(c3nccc4sccc34)CC2)c2ccc(F)cc21`, the outcome in assay [1] was “inactive”; in [2] it was “inactive”; in [3], “inactive”; in [4], “inactive”; in [5], “inactive”; with CD40, CD40 (gene 958), “inactive”. Further, the result in assay [6], in [7], in assay [8] and in assay [9] was inactive.

For `OC[C@@H](O)[C@@H](O)[C@H](O)[C@H](O)CO`, the outcome is “inactive” in assay [1]; “inactive” in assay [2]; “inactive” in [3]; “inactive” in assay [5]; “inactive” in the assay with CD40, CD40 (gene 958); “inactive” in assay [6]. Further, the outcome in assay [7], in assay [8] and in assay [9] was inactive.

Take `Cc1ccc(N(C)C)cc1`: the outcome in assay [1] was “inactive”; in assay [2], “inactive”; in assay [3] it was “inactive”; in assay [4] it was “inactive”; in assay [5], “inactive”; with CD40, CD40 (gene 958) it was “inactive”. For the same molecule, the outcome in [6], in assay [7], in assay [8] and in [9] was inactive.

As to `CCCCCC(=O)O`, the outcome in [1] is “inactive”; in assay [2] it was “inactive”; in [3], “inactive”; in assay [4], “inactive”; in assay [5], “inactive”; with CD40, CD40 (gene 958), “inactive”. The outcome in assay [6], in [7], in assay [8] and in assay [9] was inactive.

Regarding `Cc1nc(-c2ccc3c(c2)CCN(CCC2CCC(NC(=O)/C=C/c4ccc(F)cc4)CC2)CC3)no1` (centres undefined), the outcome in assay [1], in assay [2], in assay [3], in assay [4], in [5] and in assay [6] was inactive. Besides, the result in assay [8] and in assay [9] was inactive. In addition, the AC50 with CD40, CD40 (gene 958) was 3.86 µM (active); in [7], 6.69 µM (active).

Take `Cc1ccccc1Cl`: the outcome in assay [1] was “inactive”; in [2] it was “inactive”; in assay [3] it was “inactive”; in [4] it was “inactive”; in assay [5] it was “inactive”; with CD40, CD40 (gene 958), “inactive”. Further, the outcome in [6], in [7], in [8] and in assay [9] was inactive.

Take `Cc1ccc(C(C)C)c(O)c1`: the outcome in assay [1] was “inactive”; in assay [2] it was “inactive”; in assay [3], “inactive”; in assay [5] it was “inactive”; in the assay with CD40, CD40 (gene 958), “inactive”; in [6], “inactive”. For the same molecule, the outcome in [7], in assay [8] and in [9] was inactive.

As for `Cc1cccc(C)c1O`, the outcome in assay [1] is “inactive”; in assay [2], “inactive”; in assay [3] it was “inactive”; in assay [5] it was “inactive”; with CD40, CD40 (gene 958) it was “inactive”; in assay [6], “inactive”. For the same molecule, the result in assay [7], in assay [8] and in [9] was inactive.

As for `CN1CCN(Cc2cc(-c3ccc4[nH]c(=O)oc4c3)co2)[C@@H](c2ccc(F)cc2)C1`, the outcome is “inactive” in assay [1]; “inactive” in [2]; “inactive” in assay [3]; “inactive” in assay [5]; “inactive” in the assay with CD40, CD40 (gene 958); “inactive” in assay [6]. The outcome in [7] and in [9] was inactive. The half-maximal activity concentration (AC50) in assay [4] was 17.6 µM (active); in assay [8], 25.9 µM (active).

Regarding `CCOC(=O)C(C)(C)Oc1ccc(Cl)cc1`, the outcome in assay [1] was “inactive”; in assay [2] it was “inactive”; in assay [3], “inactive”; in assay [4], “inactive”; in [5], “inactive”; with CD40, CD40 (gene 958) it was “inactive”. The result in assay [6], in assay [7], in [8] and in [9] was inactive.

Turning to `CCNc1cccc(C)c1`, the outcome in assay [1] was “inactive”; in assay [2], “inactive”; in [3] it was “inactive”; in [4], “inactive”; in assay [5], “inactive”; with CD40, CD40 (gene 958), “inactive”. In addition, the outcome in [6], in [7], in assay [8] and in assay [9] was inactive.

Take `Cc1cc(=O)[nH]c(=S)[nH]1`: the outcome is “inactive” in assay [1]; “inactive” in assay [2]; “inactive” in assay [3]; “inactive” in assay [5]; “inactive” with CD40, CD40 (gene 958); “inactive” in assay [6]. The outcome in [7], in assay [8] and in [9] was inactive.

`CC(=O)Oc1ccccc1C(=O)O`: the outcome is “inactive” in assay [1]; “inactive” in assay [2]; “inactive” in assay [3]; “inactive” in assay [5]; “inactive” with CD40, CD40 (gene 958); “inactive” in [6]. Besides, the result in [7], in assay [8] and in assay [9] was inactive.

For the molecule `CCOc1ccc2c(c1)C(C)=CC(C)(C)N2`, the outcome in assay [1] is “inactive”; in assay [2], “inactive”; in assay [3] it was “inactive”; in assay [5], “inactive”; with CD40, CD40 (gene 958), “inactive”; in assay [6], “inactive”. Moreover, the result in assay [7], in [8] and in [9] was inactive.

For the molecule `CC(=O)C(C)=CC1C(C)=CCCC1(C)C` (centres undefined), the outcome in assay [1] was “inactive”; in [2], “inactive”; in assay [3], “inactive”; in assay [5] it was “inactive”; with CD40, CD40 (gene 958) it was “inactive”; in assay [6] it was “inactive”. In addition, the outcome in assay [7], in [8] and in assay [9] was inactive.

`CCc1c(C(=O)NN2CCCCC2)nn(-c2ccc(Cl)cc2Cl)c1-c1ccc(Br)cc1`: the AC50 in assay [1] is 5.8 µM (active); in assay [2], 6.72 µM (active); in assay [3] it was 13 µM (active); in assay [5], 7.27 µM (active); in the assay with CD40, CD40 (gene 958), 12.3 µM (active); in assay [6], 7.44 µM (active). In addition, the figures for the AC50 in assay [7], in assay [8] and in assay [9] were 5.2 µM (active), 9.94 µM (active) and 10.4 µM (active), respectively.

Turning to `O=C(O)Cc1ccccc1Nc1c(Cl)cccc1Cl`, the outcome in assay [1] was “inactive”; in assay [2] it was “inactive”; in assay [5] it was “inactive”; with CD40, CD40 (gene 958) it was “inactive”; in assay [6], “inactive”; in assay [7], “inactive”. Also, the result in [8] and in assay [9] was inactive. For the same molecule, the AC50 in assay [3] was 8.68 µM (active).

The values above are taken from PubChem BioAssay (EPA / NIEHS).
